KDM5B inhibitor – Primary screen for KDM5B Histone Demethylases FDH-coupled qHTS | 220,000 tested, 2.6% active | Lysine-specific demethylase 5B (Homo sapiens), Q9UGL1 | KDM5B demethylase, FDH-coupled NADH fluorescence (FDH is formaldehyde dehydrogenase) | AID 1347165, 2019 | Potency, µM (top dose mostly 57.7 µM), usual class: inhibitors; also: potency is read from the fitted curve at half-maximal effect; 0% is about no effect; nearly all actives have a fitted effect of over 70% in size
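Compound dilutions met 200 nM (final) KDM5BΔAP for 10 min at room temperature before substrate addition. The substrate mix held 12.5 µM H3K4me3 with cofactors 25 µM α-ketoglutarate and 50 µM Fe²⁺. NADH signal gain over 30 min defined activity.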
SNCA expr inhib – Primary qHTS assay for inhibitors of alpha-synuclein gene (SNCA) expression | HEK-293 SNCA-luciferase knock-in, luminescence, 24 h | Potency, µM (doses to about 57.2 µM), without a hit: at the highest dose activity change, negative = inhibition, usual class: inhibitors | 140,000 tested, 0.17% active | AID 1671194, 2021;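 also: potency is read from the fitted curve at half-maximal effect; plate controls were DMSO cells for no effect and cell-free wells for full effect; nearly all actives have a fitted effect of over 45% in size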
SNCA viab count – GF-AFC viability counterscreen for inhibitors of alpha-synuclein gene (SNCA) expression. HEK-293-SNCA-luc viability, GF-AFC fluorescence, 24 h. Potency, µM (series often up to 57.1 µM), without a hit: at the top dose activity change, negative = cytotoxicity, usual class: cytotoxic. 150,000 tested, 0.12% active;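 also: potency is read from the fitted curve at half-maximal effect; 0% = DMSO-treated cells and -100% = medium-only wells without cells; nearly all actives have a fitted effect of over 30% in size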
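HEK-293-SNCA-luc cells (1500/well) plated 24 h, then exposed 24 h to a dilution series; GF-AFC added 30 min at 37C, fluorescence 405/540 nm; normalised to medium-only and DMSO wells, Hill fit.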
IP6K1 inhibitor – Primary qHTS assay for small molecule inhibitors of Inositol hexaphosphate kinase 1 (IP6K1) | Inositol hexakisphosphate kinase 1 (Homo sapiens), Q92551 | IP6K1 kinase, ADP-Glo luminescence, 2 h; hits give low values | activity change, % (series mostly up to about 58 µM) | 140,000 tested, 0.81% active | AID 1645851, 2021; in the data active = activity change below about -25%; also: % is scaled to controls: 0 for no effect and ±100 for the full control effect
Target sequence (Q92551 whole entry, looked up): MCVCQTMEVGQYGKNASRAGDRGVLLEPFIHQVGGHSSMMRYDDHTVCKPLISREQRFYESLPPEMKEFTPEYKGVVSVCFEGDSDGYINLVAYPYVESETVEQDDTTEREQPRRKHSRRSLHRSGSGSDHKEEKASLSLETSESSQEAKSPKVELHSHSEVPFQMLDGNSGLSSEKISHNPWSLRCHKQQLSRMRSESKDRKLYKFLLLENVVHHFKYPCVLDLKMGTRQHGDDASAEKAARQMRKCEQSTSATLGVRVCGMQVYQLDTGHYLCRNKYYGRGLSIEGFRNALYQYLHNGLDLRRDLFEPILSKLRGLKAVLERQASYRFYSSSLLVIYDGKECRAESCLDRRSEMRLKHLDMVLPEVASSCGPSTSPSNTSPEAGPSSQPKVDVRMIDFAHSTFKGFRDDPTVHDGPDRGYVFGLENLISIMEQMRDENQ
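ADP-Glo luminescence measures ADP made by human IP6K1 during a 2 h RT reaction with ATP/IP6 (mix at 1.3 mM/130 uM); top library doses 57.5 and 19.1 uM final.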
IP6K1 inh cnf – Confirmatory qHTS assay for small molecule inhibitors of Inositol hexaphosphate kinase 1 (IP6K1). shares compounds with IP6K1 inhibitor. recombinant IP6K1 kinase, ADP-Glo luminescence, 2 h. Potency, µM (doses to about 49 µM), for inactives: at the top dose activity change, negative = inhibition, actives largely listed as inhibitors. 1,200 tested, 13% active; also: potency is read from the fitted curve at half-maximal effect; % is scaled to controls: 0 for no effect and ±100 for the full control effect; nearly all actives have a fitted effect of over 65% in size
Numbers without * were called inactive; i = inactive; u = inconclusive; x = no result given; ! = not confirmed by another sample; [ ] = another dose, or the depositor's remark. The list is not random: actives were taken first. Their share in the collection is about 2.9%. Unless noted, calls follow the shape of the dose curve; as a rule, active = well fitted curve in the direction sought with a large enough effect; inconclusive = small, poorly fitted or top-dose-only effect, or another doubt; inactive = no such curve, though single readings can be large; an effect the other way counts as inactive or inconclusive.

SMILES | KDM5B inhibitor | SNCA expr inhib | SNCA viab count | IP6K1 inhibitor | IP6K1 inh cnf
CN(C)[C@H]1CCCCN(C(=O)c2cnc3ccccn3c2=O)C1 | 32µM* | 19% | 2% | -34* | 18%
O=C(c1ccccc1)N1CCN(C(=O)c2cc(-c3ccccn3)nc3ccccc23)CC1 | i | x | x | x | x
CCc1ccccc1NC(=O)Nc1ccc2nc(NS(C)(=O)=O)sc2c1 | i | x | x | x | x
CCC1(C)Cc2c(sc3nc(SC)n(-c4ccc(C)cc4)c(=O)c23)CO1 (centres undefined) | i | 6% | 11% | -50* | 22%
O=C(/C=C/c1cccs1)N1CCCCCC1 | i | x | x | x | x
COc1ccc(C(=O)OCC(=O)c2ccc3c(c2)OCCO3)cc1 | i | x | x | x | x
CC1(COCC2CC2)COc2ccc(C(=O)Nc3ccc(Cl)cc3)cc2N1 (centres undefined) | u | 19%[87.6 µM] | -26%[87.6 µM] | 4 | x
CC(C)NC(=O)N1CC[C@H](N=C2Nc3cc(F)ccc3N(CC(F)F)c3ccc(Cl)cc32)C1 | x | x | 6%[12.5 µM] | -5 | -6%[13.7 µM]
COCCCNc1nc(NCc2cccc(Cl)c2)c2cnn(C)c2n1 | i | -29% | -15% | -32* | u
C#CCOC(=O)c1cccc(CS(=O)(=O)c2ccccc2)c1 | i | x | x | x | x
CC(C)c1cc(C(C)C)c(CC(=O)NS(=O)(=O)Oc2c(C(C)C)cccc2C(C)C)c(C(C)C)c1 | x | 23% | -28% | -32* | u
O=C(Nc1cnc(N2CCN(c3ccccc3)CC2)c(C(=O)O)c1)c1cccs1 | u | -2% | -21% | -28* | u
O=C1NC2(CCCN(Cc3ccc(F)cc3)C2)Oc2ccccc21 (centres undefined) | i | -8%[87.6 µM] | 2%[87.6 µM] | 3 | x
COc1ccc(NS(=O)(=O)c2ccc3nc(-c4ccccc4)[nH]c3c2)cc1 | i | -30% | -19% | -31* | -17%
O=C(Nc1ncc(Cc2cccc(Cl)c2)s1)C1CCCCC1 | i | x | x | x | x
O=S(=O)(c1ccc(-c2cc(C(F)(F)F)on2)s1)N1CCN(c2cccc(Cl)c2)CC1 | i | -13% | -9% | -33* | 61%
CN(C)c1nccnc1OC1CCN(S(=O)(=O)Cc2ccccc2)C1 (centres undefined) | u | 11% | -4% | -1 | x
O=C(O)CSc1cc(NS(=O)(=O)c2ccc(Br)cc2)c2ccccc2c1O | x | x | u | -76* | u
Cc1ccc(C2=Nc3ccccc3NC(c3ccncc3)=N2)cc1 | i | -15% | -19% | -30* | 9%
CN1C(=O)N[C@H](Cc2c[nH]c3c(Cl)cccc23)C1=O | x | x | x | x | -5%
CN(Cc1ccc(F)cc1F)C(=O)c1cc(Br)ccc1O | i | x | x | x | x
Fc1ccc(Nc2nc(-c3cccc(Cl)c3)c3c(n2)-c2ccccc2OC3)c(F)c1 | u | 5% | 5% | -27* | -7%
COc1ccc(C2(C(=O)N3CCN(c4ncccn4)CC3)CCOCC2)cc1 | i | 1% | 1% | -21 | x
CC1=C(C(=O)OC2CCCCC2)C(c2ccc([N+](=O)[O-])cc2)C2=C(CC(C)(C)CC2=O)N1 (centres undefined) | x | x | -4% | -36* | -24%
O=C(NC1CC1)c1nc(-c2cc(Cl)cc(Cl)c2)c2ccccn12 | u | 11%[87.6 µM] | 7%[87.6 µM] | -6 | x
SMILES | KDM5B inhibitor | SNCA expr inhib | SNCA viab count | IP6K1 inhibitor | IP6K1 inh cnf
NC(=O)Cc1c[nH]c2ncc(-c3ccc(F)cc3)cc12 | 35µM* | 10%[87.6 µM] | 6%[87.6 µM] | -29* | u
Cn1cncc1C(N)(c1ccc(Cl)cc1)c1ccc2c(c1)c(-c1cccc(Cl)c1)cc(=O)n2C (centres undefined) | x | x | 9.5µM* | -26* | u
Cc1ccc(-c2ncc(C(=O)N(C)Cc3nc(CC(C)C)no3)c(=O)[nH]2)cc1 | i | -7% | -6% | -12 | x
COc1cccc(-c2ccc3c(N)c(C(=O)Nc4ccccc4C)sc3n2)c1 | u | u | u | -26* | 2%
CC1CCc2nn(CC(=O)Nc3cccc(C(F)(F)F)c3)c(=O)cc2C1 (centres undefined) | i | -12% | 0% | 5 | x
O=C(c1ccc2ncccc2c1)N1CCc2c(nc3cc[nH]n3c2=O)C1 | u | 78% | 0% | 31 | x
CC(=O)Nc1ccc(-n2c(CCC(=O)O)ccc2-c2ccc(C)cc2)cc1 | u | -17% | -2% | 16 | x
COc1ccc(C2Cn3cnc(C(=O)N4CCC(C(=O)NCc5ccco5)CC4)c3CO2)cc1 (centres undefined) | i | -17% | 0% | 1 | x
COc1cccc(-c2nc3ccccc3c(=O)o2)c1 | i | x | x | x | x
CS(=O)(=O)N1CCC(OC2CCN(C(=O)NCc3ccco3)CC2)CC1 | i | -1% | -5% | 12 | x
Cc1cn2nc(C(=O)Nc3ccc4c(c3)OCO4)cc2c(N(C)Cc2ccccc2)n1 | u | 44% | -7% | 5 | x
Cn1nnnc1Sc1ncnc2scc(-c3ccc4c(=O)ccoc4c3)c12 | x | x | x | x | -17%
O=C(Nc1nc2cccc(-c3ccc(CN4CCS(=O)(=O)CC4)cc3)n2n1)C1CC1 | x | 52% | u | -9 | 39%
CN(C)c1ccc(C(=C2C=CC(=[N+](C)C)C=C2)c2ccccc2)cc1 | x | u | -78%[23.9 µM] | -42* | 15µM*
CCOc1ccccc1NC(=O)Cn1nc2c3cc(F)ccc3n(Cc3cccc(C)c3)cc-2c1=O | i | 7% | -5% | -34* | 9%
CCCn1nc(C)c(-c2cc(C(=O)N3CCc4c(nc5cc(-c6ccccc6)[nH]n5c4=O)C3)[nH]n2)c1C | u | 1% | -1% | 22 | x
Cc1cccc(C)c1NC(=O)CN(C)S(=O)(=O)c1ccc2[nH]c3c(c2c1)CCCC3 | u | -16% | -3% | -26* | 21%
CN1Cc2ncnc(NCCc3ccc(F)cc3)c2CN(c2ccc(Cl)cc2)C1=O | i | u | -26% | -29* | -7%
Cc1ccc(-c2cc(C(=O)NC3CCCCC3)c3ccccc3n2)cc1 | i | x | x | x | x
CCC(O)C(=O)N1CCc2onc(-c3ccc(-c4ccccc4)cc3)c2C1 (centres undefined) | i | 45% | u | -47* | u
O=C(O)COCC(=O)N[C@H]1CCN2C(=O)c3cc(-c4ccc(Cl)cc4)ccc3NC(=O)[C@H]12 | u | 0% | 1% | -3 | x
CN(C)c1cc(N2CCCC(NC(=O)c3cccs3)C2)ncn1 (centres undefined) | i | -1% | -6% | 1 | x
CCOc1ccc(CNC(=O)C2CCCN(c3nn4cc(-c5ccc(OC)cc5)nc4s3)C2)cc1 (centres undefined) | i | 80% | -9% | -37* | u

Screening data: PubChem, National Center for Advancing Translational Sciences (NCATS)
